# Test results as given in PubChem BioAssay (EPA / NIEHS).
# Calls of active or inactive are those of the source. The calls were made as follows: active = hit-call score of the fitted dose curve at least 0.9, where 1 is the maximum; inactive = score below 0.9.
# Columns and labels:
# Details in all cases: mRNA level, 48 h; actives raise or lower the signal
# [1] = read-out: CYP2C9 (gene 1559); experiment: LTEA_HepaRG_CYP2C9: Life Technologies and Expression Analysis (LTEA) Assay for CYP2C9 using HepaRG (AID 2283484)
# Outline: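 Eight-point concentration-response (highest 100 uM, half-log dilutions) in HepaRG cells for 48 h; CYP2C9 expression by qRT-PCR normalized to ACTB, GAPDH, POLR2A. Bidirectional fit, DMSO baseline.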
# [2] = read-out: CYP2E1 (gene 1571); experiment: LTEA_HepaRG_CYP2E1: Life Technologies and Expression Analysis (LTEA) Assay for CYP2E1 using HepaRG (AID 2283485)
# Outline: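 Readout is qRT-PCR of CYP2E1 mRNA, normalized to three housekeeping genes and fitted bidirectionally against 0.5% DMSO. HepaRG cells were dosed 48 h at eight concentrations, highest 100 uM with half-log dilutions.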
# [3] = read-out: CYP4A11 (gene 1579); experiment: LTEA_HepaRG_CYP4A11: Life Technologies and Expression Analysis (LTEA) Assay for CYP4A11 using HepaRG (AID 2283486)
# Outline: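 Readout is CYP4A11 transcript level by qRT-PCR, normalized to three housekeeping genes and fitted bidirectionally against 0.5% DMSO. Human HepaRG cells were treated 48 h, in duplicate, with an 8-point half-log series topping at 100 uM.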
# [4] = read-out: Cytochrome P450 3A4 (Homo sapiens) (UniProt P08684); experiment: LTEA_HepaRG_CYP3A4: Life Technologies and Expression Analysis (LTEA) Assay for CYP3A4 using HepaRG (AID 2283487)
# Outline: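 Differentiated HepaRG cells, plated 48 h, then dosed 48 h in serum-free induction medium with 0.5% DMSO, 8 half-log concentrations up to 100 uM, duplicate. CYP3A4 mRNA by qRT-PCR, normalized to ACTB/GAPDH/POLR2A; bidirectional fit versus DMSO.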
# [5] = read-out: DNA damage-inducible transcript 3 (DDIT3), DDIT3 (gene 1649); experiment: LTEA_HepaRG_DDIT3: Life Technologies and Expression Analysis (LTEA) Assay for DNA damage-inducible transcript 3 (DDIT3) using HepaRG (AID 2283488)
# Outline: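 Cells are human HepaRG liver cells treated for 48 h with eight half-log concentrations up to 100 uM in 0.5% DMSO. Transcript levels come from qRT-PCR normalized to three housekeeping genes, with activity fitted in both directions relative to vehicle.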
# [6] = read-out: Pro-epidermal growth factor (Homo sapiens) (UniProt P01133); experiment: LTEA_HepaRG_EGF: Life Technologies and Expression Analysis (LTEA) Assay for Epidermal growth factor (EGF) using HepaRG (AID 2283489)
# Outline: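 EGF transcript measured by Fluidigm TaqMan qRT-PCR with three housekeeping genes for normalization, 48 h after dosing HepaRG cultures in duplicate (top 100 uM, half-log steps, 0.5% DMSO vehicle). Gain or loss relative to DMSO fitted.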
# [7] = read-out: Early growth response protein 1 (EGR1) transcription factor, EGR1 (gene 1958); experiment: LTEA_HepaRG_EGR1: Life Technologies and Expression Analysis (LTEA) Assay for Early growth response protein 1 (EGR1) transcription factor using HepaRG (AID 2283490)
# Outline: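 EGR1 expression change in human HepaRG after 48 h chemical exposure, assessed by housekeeping-normalized qRT-PCR; concentration-response up to 100 uM, fitted in both directions against DMSO controls.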
# [8] = read-out: Ezrin (EZR), EZR (gene 7430); experiment: LTEA_HepaRG_EZR: Life Technologies and Expression Analysis (LTEA) Assay for Ezrin (EZR) using HepaRG (AID 2283491)
# Outline: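 EZR transcript levels came from Fluidigm qRT-PCR and were normalized to three housekeeping genes after 48 h chemical exposure of HepaRG cells. Dosing used an 8-point half-log series with a 100 uM top concentration in 0.5% DMSO, tested in duplicate; both directions were fitted versus vehicle.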
# [9] = read-out: CYP3A5 (gene 1577); experiment: LTEA_HepaRG_CYP3A5: Life Technologies and Expression Analysis (LTEA) Assay for CYP3A5 using HepaRG (AID 2283493)
# Outline: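 Human HepaRG hepatic cells receive 48 h chemical treatment at eight concentrations (half-log steps from 100 uM) in 0.5% DMSO. Expression of CYP3A5 is quantified by Fluidigm qRT-PCR and normalized to three reference genes.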
# [10] = read-out: Fatty Acid-Binding Protein 1 (FABP1), FABP1 (gene 2168); experiment: LTEA_HepaRG_FABP1: Life Technologies and Expression Analysis (LTEA) Assay for Fatty Acid-Binding Protein 1 (FABP1) using HepaRG (AID 2283494)
# Outline: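 Values reflect bidirectional concentration-response fitting of FABP1 mRNA change against 0.5% DMSO controls. Human HepaRG cultures received eight half-log doses (top 100 uM) for 48 h; expression quantified by TaqMan qRT-PCR with housekeeping-gene normalization.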
# [11] = read-out: Cytochrome P450 4A22 (Homo sapiens) (UniProt Q5TCH4); experiment: LTEA_HepaRG_CYP4A22: Life Technologies and Expression Analysis (LTEA) Assay for Cytochrome P450 4A22 (CYP4A22) using HepaRG (AID 2283495)
# Outline: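 Gene expression measured by qRT-PCR against three housekeeping genes (ACTB, GAPDH, POLR2A), with gain or loss fitted relative to 0.5% DMSO vehicle. HepaRG cultures received 48 h chemical treatment, top concentration 100 uM, half-log steps, duplicate wells.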
# [12] = read-out: Cytochrome P450 7A1 (Homo sapiens) (UniProt P22680); experiment: LTEA_HepaRG_CYP7A1: Life Technologies and Expression Analysis (LTEA) Assay for Cytochrome P450 7A1 (CYP7A1) using HepaRG (AID 2283496)
# Outline: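 HepaRG, 48 h exposure, 8-pt half-log series from 100 uM, 0.5% DMSO vehicle, duplicates. Readout: TaqMan qRT-PCR mRNA vs three housekeeping genes; bidirectional curve fit against DMSO baseline.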
# [13] = read-out: Glutathione S-Transferase (GSTA2), GSTA2 (gene 2939); experiment: LTEA_HepaRG_GSTA2: Life Technologies and Expression Analysis (LTEA) Assay for Glutathione S-Transferase (GSTA2) using HepaRG (AID 2283497)
# Outline: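 Oxidative-stress marker GSTA2 is quantified by TaqMan qRT-PCR in HepaRG cultures treated 48 h across an eight-point range to 100 uM. Expression is normalized to endogenous controls and compared with 0.5% DMSO vehicle.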
# [14] = read-out: Glutamate-cysteine ligase catalytic (GCLC), GCLC (gene 2729); experiment: LTEA_HepaRG_GCLC: Life Technologies and Expression Analysis (LTEA) Assay for Glutamate-cysteine ligase catalytic (GCLC) using HepaRG (AID 2283498)
# Outline: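 Oxidative-stress marker GCLC is measured as mRNA change in human HepaRG liver cells after 48 h chemical treatment in 0.5% DMSO, eight concentrations from 100 uM. Activity is fitted bidirectionally against vehicle.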
# [15] = read-out: growth arrest and DNA damage 45 (GADD45G), GADD45G (gene 10912); experiment: LTEA_HepaRG_GADD45G: Life Technologies and Expression Analysis (LTEA) Assay for growth arrest and DNA damage 45 (GADD45G) using HepaRG (AID 2283499)
# Outline: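 GADD45G transcript level by qRT-PCR (housekeeping-normalized: ACTB, GAPDH, POLR2A) after 48 h chemical treatment of a single HepaRG lot in serum-free induction medium; eight-point half-log series up to 100 uM in 0.5% DMSO, duplicates, up- or down-regulation scored.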
# [16] = read-out: Glutamate-cysteine ligase regulatory (GCLM), GCLM (gene 2730); experiment: LTEA_HepaRG_GCLM: Life Technologies and Expression Analysis (LTEA) Assay for Glutamate-cysteine ligase regulatory (GCLM) using HepaRG (AID 2283500)
# Outline: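 Endpoint is GCLM transcript level by qRT-PCR, normalized to three housekeeping genes, after 48 h chemical exposure of human HepaRG cells (0.5% DMSO vehicle, top 100 uM, half-log dilutions). Fitting was bidirectional relative to DMSO.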
# [17] = read-out: Glutathione S-transferase M3 (GSTM3), GSTM3 (gene 2947); experiment: LTEA_HepaRG_GSTM3: Life Technologies and Expression Analysis (LTEA) Assay for Glutathione S-transferase M3 (GSTM3) using HepaRG (AID 2283501)
# Outline: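 GSTM3 transcript levels came from Fluidigm TaqMan qRT-PCR normalized to three housekeeping genes, fitted in both directions against DMSO. HepaRG cultures received chemicals for 48 h in serum-free induction medium (0.5% DMSO), 8 half-log concentrations up to 100 uM, duplicate.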
# [18] = read-out: Heat shock 70 kDa protein 1 (HSPA1A), gene 3303; experiment: LTEA_HepaRG_HSPA1A: Life Technologies and Expression Analysis (LTEA) Assay for Heat shock 70 kDa protein 1 (HSPA1A) using HepaRG (AID 2283502)
# Outline: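 Cells were plated and cultured for 48 h, then switched to serum-free induction medium. Chemicals were added at eight half-log concentrations up to 100 uM for 48 h. RNA was then isolated and HSPA1A measured by qRT-PCR with bidirectional curve fitting against DMSO.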
# [19] = read-out: Hypoxia-inducible factor 1-alpha (Homo sapiens) (UniProt Q16665); experiment: LTEA_HepaRG_HIF1A: Life Technologies and Expression Analysis (LTEA) Assay for Hypoxia-inducible factor 1 (HIF1A) Trancription factor using HepaRG (AID 2283503)
# Outline: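 HIF1A transcript level read by qRT-PCR (ACTB, GAPDH, POLR2A normalization) after 48 h chemical exposure of HepaRG cultures. Eight half-log concentrations, top 100 uM, 0.5% DMSO vehicle, duplicates; bidirectional curve fit against DMSO baseline.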
# [20] = read-out: Cytochrome P450 3A7 (Homo sapiens) (UniProt P24462); experiment: LTEA_HepaRG_CYP3A7: Life Technologies and Expression Analysis (LTEA) Assay for CYP3A7 using HepaRG (AID 2283492)
# Outline: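 CYP3A7 transcript measured by qRT-PCR (ACTB, GAPDH, POLR2A normalization) after 48 h chemical exposure of HepaRG cells in duplicate. Eight half-log concentrations, maximum 100 uM, 0.5% DMSO vehicle; bidirectional curve fitting against DMSO baseline.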
# Sequence of Hypoxia-inducible factor 1-alpha (Homo sapiens) (Q16665 whole entry, looked up): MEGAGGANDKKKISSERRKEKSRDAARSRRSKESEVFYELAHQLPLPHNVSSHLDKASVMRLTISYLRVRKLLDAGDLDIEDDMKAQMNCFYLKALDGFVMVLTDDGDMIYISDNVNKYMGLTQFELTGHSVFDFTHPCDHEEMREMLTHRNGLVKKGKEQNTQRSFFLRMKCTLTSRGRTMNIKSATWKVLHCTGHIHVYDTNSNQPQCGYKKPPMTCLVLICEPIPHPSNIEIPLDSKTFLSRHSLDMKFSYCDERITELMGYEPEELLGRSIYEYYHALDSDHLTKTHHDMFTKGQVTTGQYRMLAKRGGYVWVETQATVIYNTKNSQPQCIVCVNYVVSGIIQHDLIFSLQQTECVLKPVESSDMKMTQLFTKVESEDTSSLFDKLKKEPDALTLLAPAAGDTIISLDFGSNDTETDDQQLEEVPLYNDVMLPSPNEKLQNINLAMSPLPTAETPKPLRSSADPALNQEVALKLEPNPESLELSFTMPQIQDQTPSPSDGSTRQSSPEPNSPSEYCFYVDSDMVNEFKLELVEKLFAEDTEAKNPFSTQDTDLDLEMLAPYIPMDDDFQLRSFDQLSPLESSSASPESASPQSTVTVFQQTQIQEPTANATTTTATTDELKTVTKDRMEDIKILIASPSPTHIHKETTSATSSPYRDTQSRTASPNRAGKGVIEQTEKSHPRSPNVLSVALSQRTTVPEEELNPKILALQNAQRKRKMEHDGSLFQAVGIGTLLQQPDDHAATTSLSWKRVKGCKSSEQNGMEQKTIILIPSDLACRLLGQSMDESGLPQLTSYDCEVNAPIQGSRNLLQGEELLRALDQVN
# Sequence of Cytochrome P450 3A4 (Homo sapiens) (P08684 whole entry, looked up): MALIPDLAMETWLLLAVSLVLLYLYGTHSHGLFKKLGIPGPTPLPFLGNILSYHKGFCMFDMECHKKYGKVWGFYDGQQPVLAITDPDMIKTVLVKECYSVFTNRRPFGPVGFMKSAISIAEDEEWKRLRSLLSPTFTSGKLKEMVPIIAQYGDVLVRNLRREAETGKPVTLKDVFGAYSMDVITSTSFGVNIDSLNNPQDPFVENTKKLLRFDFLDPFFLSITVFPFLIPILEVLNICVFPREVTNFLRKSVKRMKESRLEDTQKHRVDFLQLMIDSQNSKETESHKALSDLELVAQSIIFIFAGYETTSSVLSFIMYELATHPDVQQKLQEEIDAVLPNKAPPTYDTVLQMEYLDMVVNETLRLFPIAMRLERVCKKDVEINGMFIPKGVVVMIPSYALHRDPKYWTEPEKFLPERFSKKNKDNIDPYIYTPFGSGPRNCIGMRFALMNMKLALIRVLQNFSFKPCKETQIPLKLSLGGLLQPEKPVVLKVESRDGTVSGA
# Sequence of Cytochrome P450 3A7 (Homo sapiens) (P24462 whole entry, looked up): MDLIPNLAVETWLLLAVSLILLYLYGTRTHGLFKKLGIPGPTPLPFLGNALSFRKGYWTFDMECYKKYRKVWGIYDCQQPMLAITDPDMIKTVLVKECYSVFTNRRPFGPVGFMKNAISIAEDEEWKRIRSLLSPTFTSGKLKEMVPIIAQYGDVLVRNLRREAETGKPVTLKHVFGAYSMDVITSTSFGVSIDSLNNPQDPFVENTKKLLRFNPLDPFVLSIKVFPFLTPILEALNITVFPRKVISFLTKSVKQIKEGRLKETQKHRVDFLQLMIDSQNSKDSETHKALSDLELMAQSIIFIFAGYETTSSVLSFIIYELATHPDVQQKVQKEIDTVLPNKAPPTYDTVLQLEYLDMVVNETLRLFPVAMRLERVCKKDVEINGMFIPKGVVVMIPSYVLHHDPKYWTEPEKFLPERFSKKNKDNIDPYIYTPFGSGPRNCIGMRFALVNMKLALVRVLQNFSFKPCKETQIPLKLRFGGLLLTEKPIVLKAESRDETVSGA
smiles,measurement,setting,value
O=C(NS(=O)(=O)/C=C/c1cccs1)c1ccc(F)cc1Br,outcome,[1],inactive
same,AC50,[2],25.3 µM (active)
same,AC50,[3],14.1 µM (active)
same,AC50,[4],5.73 µM (active)
same,outcome,[5],inactive
same,outcome,[6],inactive
same,outcome,[7],inactive
same,outcome,[8],inactive
same,outcome,[9],inactive
same,AC50,[10],26.6 µM (active)
same,outcome,[11],inactive
same,AC50,[12],27.9 µM (active)
same,outcome,[13],inactive
same,outcome,[14],inactive
same,outcome,[15],inactive
same,outcome,[16],inactive
same,outcome,[17],inactive
same,outcome,[18],inactive
same,outcome,[19],inactive
CC(=O)OCC(COC(C)=O)OC(C)=O,outcome,[1],inactive
same,outcome,[2],inactive
same,outcome,[3],inactive
same,outcome,[4],inactive
same,outcome,[5],inactive
same,outcome,[6],inactive
same,outcome,[7],inactive
same,outcome,[8],inactive
same,outcome,[20],inactive
same,outcome,[9],inactive
same,outcome,[10],inactive
same,outcome,[11],inactive
same,outcome,[13],inactive
same,outcome,[14],inactive
same,outcome,[15],inactive
same,outcome,[16],inactive
same,outcome,[17],inactive
same,outcome,[18],inactive
same,outcome,[19],inactive
CC(=O)O,outcome,[1],inactive
same,outcome,[2],inactive
same,outcome,[3],inactive
same,outcome,[4],inactive
same,outcome,[5],inactive
same,outcome,[6],inactive
same,outcome,[7],inactive
same,outcome,[8],inactive
same,outcome,[20],inactive
same,outcome,[9],inactive
same,outcome,[10],inactive
same,outcome,[11],inactive
same,outcome,[12],inactive
same,outcome,[13],inactive
same,outcome,[14],inactive
same,outcome,[15],inactive
same,outcome,[16],inactive
same,outcome,[17],inactive
same,outcome,[18],inactive
same,outcome,[19],inactive
